Measured values as given in paper PMC7862700, “An all-to-all approach to the identification of sequence-specific readers for epigenetic DNA modifications on cytosine”.

Biological target: T1, SPIC (Homo sapiens, UniProt Q8N5J4 1-248)
T1 sequence: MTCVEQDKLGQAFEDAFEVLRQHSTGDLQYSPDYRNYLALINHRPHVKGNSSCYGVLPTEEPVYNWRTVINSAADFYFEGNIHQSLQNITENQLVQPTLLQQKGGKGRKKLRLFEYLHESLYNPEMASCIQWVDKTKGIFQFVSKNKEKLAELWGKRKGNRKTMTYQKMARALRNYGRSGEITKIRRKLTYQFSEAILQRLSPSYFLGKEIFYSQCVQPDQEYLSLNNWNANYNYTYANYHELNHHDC
Assay: DAPPL (digital affinity profiling via proximity ligation, sequencing); 10 mM Tris-HCl pH 7.5, 50 mM NaCl, 1 mM DTT, 4% glycerol, room temperature, 30 min; GST-TFs on glutathione beads, 16-mer random dsDNA library, 0.1% formaldehyde crosslink after washing; high values mean tight binding
Settings: protein: recombinant; tags: N-terminal GST; dsDNA, one strand shown
Outline: (§1)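 Yeast served to express human transcription factors as GST fusions, which were then captured on glutathione beads and labelled with DNA barcodes. Pooled with a tag-only sample, they were incubated with 200 nmole of a 16-mer random double-stranded DNA library for 30 min at room temperature in Tris/NaCl/DTT/glycerol buffer, washed, crosslinked with 0.1% formaldehyde, ligated by proximity, amplified by PCR and sequenced. Dividing each hexamer's read frequency for a factor by its frequency for the tag-only sample gives the binding signal.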

| Sequence | binding signal |
| --- | --- |
| TCTTCG | 1.38 fold enrichment (6-mer frequency, TF over GST control) |
| GCTTTG | 1.22 fold enrichment (6-mer frequency, TF over GST control) |
| TCTCTG | 1.59 fold enrichment (6-mer frequency, TF over GST control) |
| TAAAAG | 1.14 fold enrichment (6-mer frequency, TF over GST control) |
| CCTTAA | 1.22 fold enrichment (6-mer frequency, TF over GST control) |
| CTTTTT | 1.34 fold enrichment (6-mer frequency, TF over GST control) |
| CTTCAA | 1.32 fold enrichment (6-mer frequency, TF over GST control) |
| ACTAAA | 1.14 fold enrichment (6-mer frequency, TF over GST control) |
| ATATCC | 2.59 fold enrichment (6-mer frequency, TF over GST control) |
| AATCTC | 1.13 fold enrichment (6-mer frequency, TF over GST control) |
| TACCCG | 1.55 fold enrichment (6-mer frequency, TF over GST control) |
| CCTGTT | 1.91 fold enrichment (6-mer frequency, TF over GST control) |
| TTTTCC | 1.72 fold enrichment (6-mer frequency, TF over GST control) |
| AAAACT | 1.23 fold enrichment (6-mer frequency, TF over GST control) |
| TAATAC | 1.12 fold enrichment (6-mer frequency, TF over GST control) |
| GACTTC | 2.23 fold enrichment (6-mer frequency, TF over GST control) |
| ATGGCA | 1.21 fold enrichment (6-mer frequency, TF over GST control) |
| TCCGAC | 1.59 fold enrichment (6-mer frequency, TF over GST control) |
| TTACAG | 1.3 fold enrichment (6-mer frequency, TF over GST control) |
| AATTTC | 1.59 fold enrichment (6-mer frequency, TF over GST control) |

| Sequence | binding signal |
| --- | --- |
| ACCAAT | 1.31 fold enrichment (6-mer frequency, TF over GST control) |
| TAACAC | 1.39 fold enrichment (6-mer frequency, TF over GST control) |
| TTAGGG | 1.04 fold enrichment (6-mer frequency, TF over GST control) |
| CTACAC | 1.32 fold enrichment (6-mer frequency, TF over GST control) |
| CTAGCT | 1.59 fold enrichment (6-mer frequency, TF over GST control) |
| ATCCAT | 1.16 fold enrichment (6-mer frequency, TF over GST control) |
| TAGTAC | 1.27 fold enrichment (6-mer frequency, TF over GST control) |
| TTTGAA | 1.24 fold enrichment (6-mer frequency, TF over GST control) |
| AACCTA | 1.03 fold enrichment (6-mer frequency, TF over GST control) |
| GATGTT | 1.39 fold enrichment (6-mer frequency, TF over GST control) |
| CCTTAG | 1.36 fold enrichment (6-mer frequency, TF over GST control) |
| CGCGCT | 1.31 fold enrichment (6-mer frequency, TF over GST control) |
| CATCTA | 1.34 fold enrichment (6-mer frequency, TF over GST control) |
| TCTATT | 1.57 fold enrichment (6-mer frequency, TF over GST control) |
| CTATTT | 2.07 fold enrichment (6-mer frequency, TF over GST control) |
| TTCAGG | 1.13 fold enrichment (6-mer frequency, TF over GST control) |
| GCTATA | 1.08 fold enrichment (6-mer frequency, TF over GST control) |
| CTCATT | 1.29 fold enrichment (6-mer frequency, TF over GST control) |
| CAATTT | 1.26 fold enrichment (6-mer frequency, TF over GST control) |

Biological target: ELF4 (Homo sapiens, UniProt Q99607 1-663)
Assay: as above
Settings: protein: recombinant; tags: N-terminal GST; dsDNA, one strand shown
Outline: as §1

ELF4, sequence (Q99607 whole entry): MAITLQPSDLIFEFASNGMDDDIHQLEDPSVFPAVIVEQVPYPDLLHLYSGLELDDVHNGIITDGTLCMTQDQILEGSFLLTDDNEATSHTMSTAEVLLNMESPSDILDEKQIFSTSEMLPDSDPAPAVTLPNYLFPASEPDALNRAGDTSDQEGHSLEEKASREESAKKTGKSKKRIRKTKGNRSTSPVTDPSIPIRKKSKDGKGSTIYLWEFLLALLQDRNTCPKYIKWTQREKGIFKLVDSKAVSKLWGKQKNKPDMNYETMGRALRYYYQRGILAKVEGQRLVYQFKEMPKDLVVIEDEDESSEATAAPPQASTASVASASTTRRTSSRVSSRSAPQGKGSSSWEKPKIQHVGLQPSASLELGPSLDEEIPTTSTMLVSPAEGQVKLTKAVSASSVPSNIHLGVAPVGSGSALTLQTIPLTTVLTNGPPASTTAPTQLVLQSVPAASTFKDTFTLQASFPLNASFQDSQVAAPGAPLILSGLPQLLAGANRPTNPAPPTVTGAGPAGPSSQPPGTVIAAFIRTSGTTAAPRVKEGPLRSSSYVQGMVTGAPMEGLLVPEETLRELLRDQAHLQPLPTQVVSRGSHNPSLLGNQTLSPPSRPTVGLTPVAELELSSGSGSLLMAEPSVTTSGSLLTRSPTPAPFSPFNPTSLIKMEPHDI

| Sequence | binding signal |
| --- | --- |
| TCTTCG | 1.49 fold enrichment (6-mer frequency, TF over GST control) |
| GCTTTG | 1.17 fold enrichment (6-mer frequency, TF over GST control) |
| TCTCTG | 1.58 fold enrichment (6-mer frequency, TF over GST control) |
| TAAAAG | 1.17 fold enrichment (6-mer frequency, TF over GST control) |
| CCTTAA | 1.3 fold enrichment (6-mer frequency, TF over GST control) |
| CTTTTT | 1.43 fold enrichment (6-mer frequency, TF over GST control) |
| CTTCAA | 1.29 fold enrichment (6-mer frequency, TF over GST control) |
| ACTAAA | 1.31 fold enrichment (6-mer frequency, TF over GST control) |
| ATATCC | 2.27 fold enrichment (6-mer frequency, TF over GST control) |
| AATCTC | 1.25 fold enrichment (6-mer frequency, TF over GST control) |
| TACCCG | 1.4 fold enrichment (6-mer frequency, TF over GST control) |
| CCTGTT | 1.72 fold enrichment (6-mer frequency, TF over GST control) |
| TTTTCC | 1.84 fold enrichment (6-mer frequency, TF over GST control) |
| AAAACT | 1.21 fold enrichment (6-mer frequency, TF over GST control) |
| TAATAC | 1.14 fold enrichment (6-mer frequency, TF over GST control) |
| GACTTC | 2.28 fold enrichment (6-mer frequency, TF over GST control) |
| ATGGCA | 1.2 fold enrichment (6-mer frequency, TF over GST control) |
| TCCGAC | 1.44 fold enrichment (6-mer frequency, TF over GST control) |
| TTACAG | 1.26 fold enrichment (6-mer frequency, TF over GST control) |
| AATTTC | 1.61 fold enrichment (6-mer frequency, TF over GST control) |

| Sequence | binding signal |
| --- | --- |
| ACCAAT | 1.38 fold enrichment (6-mer frequency, TF over GST control) |
| TAACAC | 1.26 fold enrichment (6-mer frequency, TF over GST control) |
| TTAGGG | 1.16 fold enrichment (6-mer frequency, TF over GST control) |
| CTACAC | 1.17 fold enrichment (6-mer frequency, TF over GST control) |
| CTAGCT | 1.29 fold enrichment (6-mer frequency, TF over GST control) |
| ATCCAT | 1.13 fold enrichment (6-mer frequency, TF over GST control) |
| TAGTAC | 1.15 fold enrichment (6-mer frequency, TF over GST control) |
| TTTGAA | 1.32 fold enrichment (6-mer frequency, TF over GST control) |
| AACCTA | 1.15 fold enrichment (6-mer frequency, TF over GST control) |
| GATGTT | 1.22 fold enrichment (6-mer frequency, TF over GST control) |
| CCTTAG | 1.34 fold enrichment (6-mer frequency, TF over GST control) |
| CGCGCT | 1.2 fold enrichment (6-mer frequency, TF over GST control) |
| CATCTA | 1.17 fold enrichment (6-mer frequency, TF over GST control) |
| TCTATT | 1.27 fold enrichment (6-mer frequency, TF over GST control) |
| CTATTT | 1.69 fold enrichment (6-mer frequency, TF over GST control) |
| TTCAGG | 1.11 fold enrichment (6-mer frequency, TF over GST control) |
| GCTATA | 1.14 fold enrichment (6-mer frequency, TF over GST control) |
| CTCATT | 1.52 fold enrichment (6-mer frequency, TF over GST control) |
| CAATTT | 1.35 fold enrichment (6-mer frequency, TF over GST control) |

Biological target: T2, ELK4 (Homo sapiens, UniProt P28324-2 1-405)
T2 sequence: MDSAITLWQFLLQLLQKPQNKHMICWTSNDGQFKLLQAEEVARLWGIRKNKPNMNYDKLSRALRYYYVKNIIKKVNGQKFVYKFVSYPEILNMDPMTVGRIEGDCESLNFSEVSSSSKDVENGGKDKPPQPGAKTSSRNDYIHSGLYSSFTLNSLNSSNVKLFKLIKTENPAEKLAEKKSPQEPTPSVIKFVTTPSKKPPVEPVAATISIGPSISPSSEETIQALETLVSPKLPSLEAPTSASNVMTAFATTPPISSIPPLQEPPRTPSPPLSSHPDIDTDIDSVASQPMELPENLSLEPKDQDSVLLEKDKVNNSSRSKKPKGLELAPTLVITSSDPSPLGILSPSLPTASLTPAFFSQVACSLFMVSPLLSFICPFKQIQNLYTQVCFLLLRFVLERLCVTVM
Assay: as above
Settings: protein: recombinant; tags: N-terminal GST; dsDNA, one strand shown
Outline: as §1

| Sequence | binding signal |
| --- | --- |
| TCTTCG | 1.45 fold enrichment (6-mer frequency, TF over GST control) |
| GCTTTG | 1.22 fold enrichment (6-mer frequency, TF over GST control) |
| TCTCTG | 1.69 fold enrichment (6-mer frequency, TF over GST control) |
| TAAAAG | 1.2 fold enrichment (6-mer frequency, TF over GST control) |
| CCTTAA | 1.27 fold enrichment (6-mer frequency, TF over GST control) |
| CTTTTT | 1.24 fold enrichment (6-mer frequency, TF over GST control) |
| CTTCAA | 1.52 fold enrichment (6-mer frequency, TF over GST control) |
| ACTAAA | 1.4 fold enrichment (6-mer frequency, TF over GST control) |
| ATATCC | 2.39 fold enrichment (6-mer frequency, TF over GST control) |
| AATCTC | 1.22 fold enrichment (6-mer frequency, TF over GST control) |
| TACCCG | 1.55 fold enrichment (6-mer frequency, TF over GST control) |
| CCTGTT | 1.55 fold enrichment (6-mer frequency, TF over GST control) |
| TTTTCC | 1.62 fold enrichment (6-mer frequency, TF over GST control) |
| AAAACT | 1.1 fold enrichment (6-mer frequency, TF over GST control) |
| TAATAC | 1.04 fold enrichment (6-mer frequency, TF over GST control) |
| GACTTC | 2.22 fold enrichment (6-mer frequency, TF over GST control) |
| ATGGCA | 1.15 fold enrichment (6-mer frequency, TF over GST control) |
| TCCGAC | 1.43 fold enrichment (6-mer frequency, TF over GST control) |
| TTACAG | 1.37 fold enrichment (6-mer frequency, TF over GST control) |
| AATTTC | 1.6 fold enrichment (6-mer frequency, TF over GST control) |

| Sequence | binding signal |
| --- | --- |
| ACCAAT | 1.35 fold enrichment (6-mer frequency, TF over GST control) |
| TAACAC | 1.32 fold enrichment (6-mer frequency, TF over GST control) |
| TTAGGG | 1.02 fold enrichment (6-mer frequency, TF over GST control) |
| CTACAC | 1.23 fold enrichment (6-mer frequency, TF over GST control) |
| CTAGCT | 1.35 fold enrichment (6-mer frequency, TF over GST control) |
| ATCCAT | 1.14 fold enrichment (6-mer frequency, TF over GST control) |
| TAGTAC | 1.16 fold enrichment (6-mer frequency, TF over GST control) |
| TTTGAA | 1.34 fold enrichment (6-mer frequency, TF over GST control) |
| AACCTA | 1.07 fold enrichment (6-mer frequency, TF over GST control) |
| GATGTT | 1.16 fold enrichment (6-mer frequency, TF over GST control) |
| CCTTAG | 1.34 fold enrichment (6-mer frequency, TF over GST control) |
| CGCGCT | 1.21 fold enrichment (6-mer frequency, TF over GST control) |
| CATCTA | 1.33 fold enrichment (6-mer frequency, TF over GST control) |
| TCTATT | 1.25 fold enrichment (6-mer frequency, TF over GST control) |
| CTATTT | 1.88 fold enrichment (6-mer frequency, TF over GST control) |
| TTCAGG | 1.19 fold enrichment (6-mer frequency, TF over GST control) |
| GCTATA | 1.18 fold enrichment (6-mer frequency, TF over GST control) |
| CTCATT | 1.63 fold enrichment (6-mer frequency, TF over GST control) |
| CAATTT | 1.31 fold enrichment (6-mer frequency, TF over GST control) |
